# 697 NFkB inh: inhibitors of the PMA/ionomycin-induced NF-kB reporter in 697 B cells; 697 B-cell NF-kB luciferase reporter, 16 h; inhibition, % at 4 µM; actives 0.33% (n = 330,000); in the data active = inhibition above about 35%
# KLF5 inh: suppresses KLF5 promoter-driven expression; AID 1700; DLD-1 KLF5 promoter-luciferase reporter, luminescence; inhibition, % at 5 µM; actives 0.23% (n = 290,000);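 active = inhibition above a per-plate limit of that plate's mean compound inhibition plus 3 SD, cut at about 60% in these data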;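 note: 0% = DMSO wells and 100% = LY294002 at 200 µM; higher means less KLF5 promoter-driven luciferase light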
# Mdm2-MdmX inh: inhibitors of human Mdm2/MdmX interaction | O15151+Q00987 | SaOS-2 split-luciferase Mdm2/MdmX complementation, luminescence | inhibition, % at 8 µM | actives 3% (n = 330,000) | AID 485346;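 active = inhibition of at least 50% at 8 µM in the primary screen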
# Target sequence (O15151 whole entry, looked up): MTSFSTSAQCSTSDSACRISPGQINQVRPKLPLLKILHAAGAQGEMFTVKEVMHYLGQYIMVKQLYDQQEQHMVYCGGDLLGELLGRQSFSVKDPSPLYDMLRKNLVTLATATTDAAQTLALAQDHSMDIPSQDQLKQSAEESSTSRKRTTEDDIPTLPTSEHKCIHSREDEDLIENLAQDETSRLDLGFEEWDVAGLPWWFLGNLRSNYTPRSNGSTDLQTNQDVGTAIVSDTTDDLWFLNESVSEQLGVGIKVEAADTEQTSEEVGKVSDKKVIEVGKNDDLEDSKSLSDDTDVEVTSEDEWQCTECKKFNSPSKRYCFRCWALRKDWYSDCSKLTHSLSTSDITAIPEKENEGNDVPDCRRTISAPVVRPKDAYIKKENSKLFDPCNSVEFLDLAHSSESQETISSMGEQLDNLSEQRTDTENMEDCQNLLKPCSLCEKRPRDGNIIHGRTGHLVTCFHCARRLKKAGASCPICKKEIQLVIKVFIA
# Target sequence (Q00987 whole entry, looked up): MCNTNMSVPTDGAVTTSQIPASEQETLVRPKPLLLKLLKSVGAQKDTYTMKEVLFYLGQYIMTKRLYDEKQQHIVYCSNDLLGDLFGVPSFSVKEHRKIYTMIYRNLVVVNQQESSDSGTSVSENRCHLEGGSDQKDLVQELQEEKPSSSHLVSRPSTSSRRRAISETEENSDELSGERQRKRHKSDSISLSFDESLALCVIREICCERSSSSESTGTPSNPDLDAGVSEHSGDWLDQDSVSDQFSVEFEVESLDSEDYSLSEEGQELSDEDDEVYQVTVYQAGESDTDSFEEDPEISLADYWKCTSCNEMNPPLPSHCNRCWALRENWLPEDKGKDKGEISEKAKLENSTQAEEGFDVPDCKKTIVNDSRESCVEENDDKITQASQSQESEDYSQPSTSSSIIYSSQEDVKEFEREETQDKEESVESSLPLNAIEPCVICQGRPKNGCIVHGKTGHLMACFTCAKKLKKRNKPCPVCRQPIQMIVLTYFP
# aSyn 5UTR inh: MLPCN primary screen, SNCA 5' untranslated region; alpha-synuclein 5'UTR reporter, inhibitor activity; inhibition, % (tested at 7.5 µM); actives 0.82% (n = 300,000); in the data active = inhibition above about 60%;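 note: H4 neuroglioblastoma cells stably carrying SNCA 5'UTR luciferase fusion; 0% = DMSO wells and 100% = positive control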
# Jurkat NFkB inh: lowers PMA/ionomycin-induced NF-kB signal in Jurkat cells; PMA/ionomycin-induced NF-kB luciferase reporter, luminescence; inhibition, % at 4 µM; actives 0.53% (n = 330,000); AID 435003; in the data active = inhibition above about 50%
# Gli-Sufu antag: Gli-Sufu pathway antagonism. AID 588413. Sufu-KO-LIGHT fibroblasts, Gli luciferase reporter luminescence. actives 0.74% (n = 340,000). inhibition, % at 5 µM;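 active = inhibition above about 55%, limit read from the data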;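 note: 0% = DMSO-treated cells and 100% = wells with medium but no cells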
# Jurkat NFkB conf: lowers PMA/ionomycin-induced NF-kB signal in Jurkat cells; Jurkat NF-kB luciferase, 16 h; actives 27% (n = 2,700); inhibition, % at 4 µM; shares compounds with Jurkat NFkB inh;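 active = inhibition reaching about 45% at 4 µM in either replicate, limit read from the data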;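 note: plate controls were PMA/ionomycin stimulated DMSO wells for no effect and unstimulated DMSO wells for full effect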
# 697 NFkB conf: lowers PMA/ionomycin-induced NF-kB signal in 697 B cells. shares compounds with 697 NFkB inh. 697 B-cell NF-kB luciferase, 16 h. inhibition, % at 4 µM. actives 35% (n = 2,000). AID 449746; in the data active = inhibition mostly above about 28%, no sharp cut-off; inactive = mostly below about 22%
# Mdm2-MdmX conf: confirmation of human Mdm2/MdmX interaction inhibitors; AID 489028; actives 55% (n = 10,000); shares compounds with Mdm2-MdmX inh; Mdm2-MdmX binding, luminescent assay; inhibition, % at 8 µM; in the data active = inhibition above about 40%
# FLuc counter: inhibits full-length luciferase, flagging false Mdm2/MdmX hits; AID 504607; SaOS-2 full-length luciferase counterscreen, luminescence; inhibition, % at 8 µM; actives 77% (n = 6,200); shares compounds with Mdm2-MdmX inh;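 active = mean inhibition at 8 µM reaching about 37%, which flags the compound as non-specific, limit read from the data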;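 note: p53-null SaOS-2 cells with luciferase driven by a doxycycline-inducible promoter; compound on cells about two nights before reading with doxycycline added after day one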
# * marks the source's active call; other numbers are inactive results; i = inactive; . = no result given. In the library only some 4.1% were active in any assay of this set; here they are far more common.
SMILES,697 NFkB inh,KLF5 inh,Mdm2-MdmX inh,aSyn 5UTR inh,Jurkat NFkB inh,Gli-Sufu antag,Jurkat NFkB conf,Mdm2-MdmX conf,FLuc counter,others
CCOc1cc(S(=O)(=O)N2CC=C(c3ccc(F)cc3)CC2)c(OCC)cc1-n1cnnn1,-61.1,-20.9,53.0*,12.1,55.6*,1.0,23.0,52.7*,81.9*,
COc1cc([N+](=O)[O-])cc(/C=N/NC(=O)c2ccc(NC(=O)c3ccc(C)cc3)cc2)c1O,81.2*,-7.2,87.6*,42.0,86.2*,27.2,54.7*,93.5*,33.2,697 NFkB conf=77.2*
O=C(Nc1nc(-c2ccccn2)cs1)c1ccc(Cl)s1,-98.0,10.3,69.7*,67.7*,65.0*,75.8*,44.3,79.5*,24.4,
Cc1ccnc(NC(=O)Nc2cccc(F)c2)c1,-302.9,-136.9,-179.3,26.7,-176.0,-130.9,-120.8,.,.,697 NFkB conf=-257.2
CC[n+]1c(C=C2C=C(C)OC(C)=C2)sc2ccccc21,53.3*,30.0,75.4*,9.1,87.4*,85.4*,74.7*,70.0*,55.6*,697 NFkB conf=68.9*
Cc1cccc(NC(=O)CN(CCc2ccccc2)S(C)(=O)=O)c1,6.2,-28.5,12.1,6.5,2.9,6.5,.,.,.,
Cc1cccc(-n2nc(C(=O)c3ccco3)cc(-c3nc4ccccc4[nH]3)c2=N)c1,-64.9,1.1,25.8,-18.5,-18.6,44.0,.,.,.,
CC[C@@]1(O)C(=O)OCc2c1cc1n(c2=O)Cc2cc3c(N)cccc3nc2-1,77.5*,.,100.3*,102.5*,81.2*,65.2*,84.1*,95.8*,52.8*,697 NFkB conf=1.2
O=C(CSc1nnc(NC(=O)c2ccccc2F)s1)NCc1ccco1,-34.6,-174.0,15.2,-79.8,2.6,-19.3,.,.,.,
CCc1ccc(Nc2ncc3c(n2)CC(C)CC3=O)cc1 (stereo not given),-164.4,-29.2,-116.3,-134.7,-172.0,-112.4,-91.3,.,.,
Cc1ccc(S(=O)(=O)NCCc2nnc(SCc3cccnc3)n2C)cc1,15.5,7.7,-2.1,9.1,0.4,15.7,.,.,.,
O=C1NC(=O)/C(=C\c2ccsc2)N1,-15.1,-11.7,-4.3,7.2,-7.0,-0.9,.,.,.,
CCOC(=O)C1CCN(C(=O)c2cc3c(-c4ccc(OC)c(OC)c4)nn(C)c3s2)CC1,15.7,-4.2,4.3,24.2,7.7,2.7,.,.,.,
Oc1ccc(-c2csc(Nc3ncccn3)n2)cc1,-207.6,-203.1,-182.3,-153.7,-158.9,-36.4,-59.4,.,.,
O=C(NCc1ccccc1Cl)c1cc(C(=O)C2CC2)c[nH]1,-8.4,-44.0,38.5,2.3,-4.2,17.6,.,.,.,
O=S(=O)(C/C(=C/CO)S(=O)(=O)c1ccccc1)c1ccccc1,-73.6,27.4,89.1*,-70.8,71.9*,26.7,58.2*,96.0*,50.8*,
CCc1ccc(-c2cc(C(=O)N/N=C/c3c[nH]c4ccccc34)[nH]n2)cc1,-46.6,-94.7,62.3*,-2.8,59.6*,-30.4,-11.0,51.0*,101.3*,
O=C(c1ccc(CS(=O)c2ccccc2Cl)o1)N1CCN(c2ccccn2)CC1 (stereo not given),-43.1,39.5,62.8*,-4.2,52.2*,10.9,48.0,56.0*,45.3*,
CN(C)c1ccc(-c2nn3c(-c4ccccc4Cl)nnc3s2)cc1,24.7,23.4,53.3*,82.3*,75.1*,17.7,63.4*,65.5*,64.6*,
CCOC(=O)c1c(C)[nH]c(C)c1C(=O)COC(=O)/C=C/c1ccc(OC)cc1,-39.5,.,69.2*,.,50.9*,-6.3,17.1,77.1*,53.1*,
O=C(Nc1ccc2sccc2c1)c1ccc(Cl)s1,-323.2,-162.5,-284.6,-198.1,-223.8,-132.5,-143.7,.,.,697 NFkB conf=-306.2
C[C@@H]1C=CC(=O)O[C@@H]1c1ccc(Cl)cc1,-32.5,16.2,78.9*,-193.8,96.0*,6.4,96.8*,61.0*,5.5,
C=C1/C=C(\C)[C@](C)(O)C[C@H](O)CC(=O)[C@H](O)[C@@H](O)[C@H](C)C[C@H](C)OC(=O)/C(C)=C/CC/C=C/[C@@H]2O[C@H]2C[C@H](C)C1,36.6*,.,97.2*,.,56.9*,.,12.0,-28.4,.,697 NFkB conf=16.8
Cc1ccc(N/C=C/C(=O)c2cccs2)cc1C,-259.5,-11.3,-42.4,-179.8,-187.6,-126.6,-128.1,.,.,697 NFkB conf=-158.8
COC(=O)Cc1[nH]n(-c2ccccc2)c(=O)c1C(C)=Nc1ccccc1,-8.1,-26.2,-31.8,-70.8,-12.7,-3.6,.,.,.,
SMILES,697 NFkB inh,KLF5 inh,Mdm2-MdmX inh,aSyn 5UTR inh,Jurkat NFkB inh,Gli-Sufu antag,Jurkat NFkB conf,Mdm2-MdmX conf,FLuc counter,others
CCN1C/C(=C/c2ccc(OC)c(O)c2)C(=O)/C(=C/c2ccc(OC)c(O)c2)C1,-117.6,26.5,99.9*,116.0*,88.9*,-4.2,44.4*,99.7*,41.0*,
CCN1CCN(c2ccc(S(=O)(=O)N3CCCCC3)cc2NC(=O)/C=C/c2ccc([N+](=O)[O-])cc2)CC1,-3.4,.,98.5*,6.4,51.9*,19.1,34.4,91.7*,47.6*,
COc1ccc(OC)c(C2CC(=O)c3c([nH]c(C(=O)OC(C)C)c3C)C2)c1 (stereo not given),-19.1,3.0,51.8*,10.6,59.8*,.,57.6*,44.2*,83.2*,
O=C1C=CC(O)(c2cc(=O)c3c(O)cc(O)cc3o2)C=C1,i,36.6,99.3*,25.8,88.9*,47.4,70.8*,65.8*,48.2*,697 NFkB conf=i
Cc1noc(C)c1CSc1nc2ccccc2c(=O)n1-c1ccccc1,-5.6,6.7,66.7*,0.6,54.4*,19.7,45.1,63.1*,67.0*,
Cc1ccc(C(=O)NCc2ccc3c(c2)OCO3)o1,-13.4,-25.7,14.3,-19.9,-14.1,-2.3,.,.,.,
Cc1ccsc1/C=C/c1ccc2ccccc2n1,-161.6,-107.7,-90.1,34.5,-164.6,-50.9,-105.1,.,.,
CCC(=NCCc1c(C)[nH]c2ccc(OC(F)(F)F)cc12)C1=C(O)CC(c2ccccc2)CC1=O (stereo not given),-28.3,-24.7,65.7*,107.0*,67.0*,4.2,16.5,64.0*,73.0*,
CC1=C(C(=O)Nc2cccc(F)c2)C(c2ccsc2)C2=C(CC(C)(C)CC2=O)N1 (stereo not given),-33.3,27.8,54.2*,18.9,50.4*,14.1,6.8,53.6*,55.2*,
CCCN(CC(=O)Nc1ccccc1OC)C(=O)Cc1ccccc1F,3.3,-2.7,-1.9,1.1,3.9,-36.0,.,.,.,

# Screening data (PubChem BioAssay)
